# Experimental data reported in PubChem BioAssay (NCI).
# Values joined by “and” are separate entries in the source; they are usually repeats but may differ in a detail not shown here. Equal entries are not always repeated. About 83,000 compounds went through this panel and 20% of them were active in at least one assay; those are over-represented in the sample as a whole.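 Cells were grown in 96-well plates and exposed to the test compound at a single concentration for 48 hours; results are reported as percent growth, with values below 10 considered active.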 Active and inactive are the calls of the source. Where a SMILES comes first, the peptide text is derived from it. [ ]: non-standard residue; d: D form. ξ: configuration not given here. ξV = CC(C)C(N)C(=O)O
# Test system: SW-620 colon
# Assay: NCI-60 one-dose screen, 48 h (100 = growth as untreated, 0 = no growth, -100 = all killed)
# Conditions: 0.0025 µM
# Protocol: Growth inhibition of the SW-620 human tumor cell line is measured as a screen for anti-cancer activity. Cells are grown in 96 well plates and exposed to the test compound for 48 hours. Compounds are tested at a single concentration, which is 10^-5 M for most compounds. The reported endpoint is percent growth (GI% or GIPRCNT), where numbers from 0 - 100% represent growth inhibition, and numbers from -100% - 0 represent cell death. For example, a value of 40 represents 60% growth inhibition. A value of 0 means no net growth occurred over the course of the experiment. A value of -40 indicates 40% of cells at the beginning of the experiment died by the end of the experiment. A value of -100 means all cells are dead at the end of the experiment.
# NCI-60 Human Tumor Cell Lines Screen was performed using the standard one-dose NCI protocol, which is described in more detail at https://dtp.cancer.gov/discovery_development/nci-60/default.htm.
# Compounds with GIPRCNT values below 10 were considered active. Activity score was based on GIPRCNT using the following formula: […]
# Score is 0 for GIPRCNT values of 100 or above, 50 for GIPRCNT values of 0, and 100 for GIPRCNT values of -100.
row,Structure (SMILES),growth
1,COc1cccc2c1C(=O)c1c(O)c3c(c(O)c1C2=O)C[C@@](O)(C(=O)CO)C[C@@H]3OC1CC(N)C(O)C(C)O1 (stereo not given in full),91.7% (inactive)

# Same assay, conditions: 1 µM
row,Structure (SMILES),growth
1,COc1cccc2c1C(=O)c1c(O)c3c(c(O)c1C2=O)C[C@@](O)(C(=O)CO)C[C@@H]3OC1CC(N)C(O)C(C)O1 (stereo not given in full),-1.05% (active)

# Same assay, conditions: 10 µM
row,Structure (SMILES),growth
1,CSC1SCC2C(=O)N(C)C(C(C)C)C(=O)OCC(NC(=O)c3cnc4ccccc4n3)C(=O)NC(C)C(=O)N(C)C1C(=O)N(C)C(C(C)C)C(=O)OCC(NC(=O)c1cnc3ccccc3n1)C(=O)NC(C)C(=O)N2C (stereo not given),1.31% (active)
2,COC1OCC(O)C(O)C1O (stereo not given),99.3% (inactive)
3,OC(CN1CCCC2CCCCC21)c1cc2ccccc2c2ccccc12 (stereo not given),27.1% (inactive)
4,O=C(C(=Cc1ccccc1)C(=O)c1ccccc1)c1ccccc1,44.3% (inactive) and 84.4% (inactive)
5,COC(=O)C1=COC(C)C2C[n+]3ccc4c([nH]c5ccccc54)c3CC12 (stereo not given),100% (inactive) and 84% (inactive)
6,Cc1cc(O)c(C(C)C)cc1Cl,105% (inactive)
7,OCC1OC(n2cnc3c(=S)nc[nH]c32)C(O)C1O (stereo not given),104% (inactive) and 76.6% (inactive)
8,CCCCCCCCCCCCCCCCCCOCC(COP(=O)([O-])OCC[N+](C)(C)C)OC (stereo not given),70.1% (inactive)
9,C[n+]1c2cc(N)ccc2cc2ccc(N)cc21,2.1% (active) [middle of 4 runs]
10,O=C(Nc1ccc(C(=O)O)c(O)c1)c1ccccc1,99% (inactive) and 113% (inactive)
11,COc1cccc2c1C(=O)c1c(O)c3c(c(O)c1C2=O)C[C@@](O)(C(C)=O)C[C@@H]3OC1CC(N)C(O)C(C)O1 (stereo not given in full),-3.91% (active)
12,Clc1cc(Cl)c(Cl)nn1,107% (inactive)
13,NC(=O)SCC(=O)NNc1ccccc1,87.5% (inactive)
14,O=c1ccn(C2CC(O)C(COC(c3ccccc3)(c3ccccc3)c3ccccc3)O2)c(=O)[nH]1 (stereo not given),99.4% (inactive)
15,CCCCCC(C)c1ccc(O)c(C)c1 (stereo not given),105% (inactive)
16,CN1CCN(CCCN2c3ccccc3Sc3ccc(C(F)(F)F)cc32)CC1,34.3% (inactive)
17,CC(C)(C)CC(C)(C)c1ccc(OCCO)cc1,109% (inactive)
18,CCCCCCCCCCSC(=N)N,-5.44% (active)
19,CC1=CC(C)=Nc2ccc(Cl)cc2N1,98.8% (inactive)

row,Structure (SMILES),growth
1,Oc1ccc(N=Nc2ccccn2)c(O)c1,32.9% (inactive)
2,O=C1NC(=O)c2cc([N+](=O)[O-])ccc21,103% (inactive)
3,Cc1cc(NS(=O)(=O)c2ccc(N=Nc3cc(N=Nc4ccc(S(=O)(=O)Nc5cc(C)nc(C)n5)cc4)c4c(NC(=O)C(Cl)Cl)cccc4c3OC(=O)C(Cl)Cl)cc2)nc(C)n1 (tested in a mixture with another compound),122% (inactive) and 104% (inactive)
4,Clc1ccc(/C=C/c2ccccn2)c(Cl)c1,86% (inactive)
5,COc1cccc2c1C(=O)c1c(O)c3c(c(O)c1C2=O)C[C@@](O)(C(=O)CO)C[C@@H]3OC1CC(N)C(O)C(C)O1 (stereo not given in full),1.93% (active)
6,O=C(/C=C/c1cccnc1)c1ccccc1,23% (inactive)
7,CC(C)C(NC(=O)CN)C(=O)O (stereo not given) (H-Gly-[ξV]-OH),117% (inactive) and 101% (inactive)
8,CC(=O)OCC(OC(C)=O)C(OC(C)=O)C(OC(C)=O)C(OC(C)=O)C(/C=N/Nc1ccccc1)=N/Nc1ccccc1 (stereo not given),49.7% (inactive)
9,COc1ccc(CC(=O)c2ccc(O)cc2O)cc1,111% (inactive)
10,O=C1C=CC(=CC=C2C=CN(CCCCCCCCCCCO)C=C2)C=C1,41.9% (inactive)
11,CCN(CC)c1ccc(NC(C(=O)c2ccccc2)c2ccccc2)cc1 (stereo not given),6.54% (active)
12,N=S(c1ccccc1[N+](=O)[O-])c1ccccc1[N+](=O)[O-],17.9% (inactive)
13,Cc1nc(N=C(N)N)nc2ccc3ccccc3c12,9.65% (active)
14,NNc1c2ccccc2nc2ccccc12,43.9% (inactive)
15,CCCCCCCCCCCCSC(=NC)NC,-25.5% (active) and 32.3% (inactive)
16,CC[N+](CC)=c1ccc2nc3c(cc(N)c4ccccc43)oc-2c1,-25.2% (active)
17,COc1c(O)cc2oc3cc(O)c(CC=C(C)C)c(O)c3c(=O)c2c1CC=C(C)C,60.9% (inactive)
18,CCO/C=C1\SC(=S)N(c2cccc(O)c2)C1=O,112% (inactive)

# Same assay, conditions: 100 µM
row,Structure (SMILES),growth
1,O=c1ccn(C2CC(O)C(COC(c3ccccc3)(c3ccccc3)c3ccccc3)O2)c(=O)[nH]1 (stereo not given),62.2% (inactive)
